PTK2B oligo ant: antagonists of Pyk2 self-association, primary screen, Q293 cells, FERM NanoBiT luminescence, HTS. active compounds read low. z-score (the deposit names both 25 µM and 10 µM). actives 0.83% (n = 99,000);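 active = Z-score of -3 or lower, scaled per plate to the spread of control and sample wells; inactive = z-score above -3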;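 also: negative z-score means lost luminescence so less FERM oligomerization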
Cav32 inh: Cav3.2 calcium influx blockers – cell-based, Fluo-4 calcium fluorescence, FDSS, MLSMR library, primary screen; actives 4% (n = 100,000); B-score at 10 µM; Cav3.2-expressing cells; active compounds read low; Voltage-dependent T-type calcium channel subunit alpha-1H (Homo sapiens), O95180;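 active = single-dose well whose peak fluorescence ratio is a statistical outlier from its plate by either plate-standardised score or position-corrected B-score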
PostGolgi ctrl: growth inhibition of yeast control strain, primary screen, counter-screen for post-Golgi transport modulator project; actives 5% (n = 98,000); AID 738, 2007; efflux-deficient yeast background strain, growth absorbance A615, 16 h; inhibition, % at 10 µM
PostGolgi yeast: phenotypic screen on post-Golgi transport, primary screen; post-Golgi transport phenotypic cell assay; inhibition, % at 10 µM; actives 0.9% (n = 98,000); AID 739, 2007;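 also: yeast cells grown in 1536-well plates; yeast grown about 18 h at 30C before absorbance read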
Hits are given with their value; . = inactive; / = no result shown. A selection: hits, their analogues and other compounds. The true share with any hit is near 8%. Rule as the data show it, unless noted: active = inhibition above about 30%; inactive = the rest.

SMILES	PTK2B oligo ant	Cav32 inh	PostGolgi ctrl	PostGolgi yeast
COc1nc2ccc(C)cc2cc1-c1noc(-c2ccccc2)n1	.	.	31.5	.
COc1ccc(-n2c(SC(CN3CCCCC3)CN3CCCC3=O)nc3ccccc3c2=O)cc1 (configuration not stated)	.	.	31	.
CCNC(=O)CCCOc1ccc(Cl)cc1Cl	.	.	36	.
CCOc1ccc(C2=NNC(c3cccs3)=Nc3ccc(OC)cc32)cc1	.	-4.9	/	/
Cc1cc2cc(C=O)c(Cl)nc2cc1C	.	-5.9	.	.
Cc1cc(NC(=O)CSc2cn(CCNC(=O)c3ccccc3)c3ccccc23)no1	/	.	.	.
COCCn1c(=O)[nH]c2cc(C(=O)NCC3CCCO3)ccc2c1=O (configuration not stated)	.	.	.	.
O=C(c1ccc(Cn2c(=O)[nH]c3ccccc3c2=O)cc1)N1CCN(c2ccccc2)CC1	.	/	.	.
CCCCOc1ccc(-c2nnn(C(C)C(=O)OCC)n2)cc1 (configuration not stated)	.	.	.	.
N#CC1=C(N)Oc2cc(Nc3ccccc3)ccc2C1c1ccncc1 (configuration not stated)	.	.	.	.
Cc1nn(Cc2ccccc2)c(Cl)c1C(=O)OCc1nnc(-c2ccc(Cl)cc2)o1	.	-7.3	.	.
Cn1c(-c2c(N)n(CCc3ccccc3)c3nc4ccccc4nc23)nc2ccccc21	.	.	78	88
COc1ccccc1CN(Cc1nc2ccccc2c(=O)[nH]1)C(=O)Nc1ccccc1C	.	-5.9	.	.
CCOc1cc(S(=O)(=O)Nc2cc(C)cc(C)c2)ccc1Cl	.	.	39	.
O=C(c1cccc(C(F)(F)F)c1)N1CCOC12CCN(c1ncc(C(F)(F)F)cc1Cl)CC2	.	.	.	.
c1coc(-c2nnc3sc(C4CCCCC4)nn23)c1	.	.	.	.
COCCOC(=O)C(C#N)c1nc2ccccc2nc1N1CCN(Cc2ccccc2)CC1 (configuration not stated)	.	.	.	.
CCCCCC/C(=N\NS(C)(=O)=O)c1ccccc1	.	-4.9	.	.
CC(C)(C)c1csc(NC(=O)Cn2c(=O)oc3ccccc32)n1	-3.4	-10	.	.
COC(=O)C1=C(C)OC(N)=C(C#N)C1c1c(C)nn(C)c1C (configuration not stated)	.	/	/	/
CC1CCCCN1C(=O)CSc1ccc(-c2ccc(F)cc2)nn1 (configuration not stated)	.	.	45	.
Cn1cccc1/C=C1/SC(=S)N(CC(=O)O)C1=O	/	.	/	/
COc1cc(C(=O)Nc2ccc(-n3cnnn3)c(C)c2)cc(OC)c1OC	.	-4.4	.	.
COc1ccc(N2CCN(C(=O)CN(c3ccccc3)S(=O)(=O)c3ccc(OC)cc3)CC2)cc1	.	.	.	.
CCc1nnc(NC(=O)CSc2nnc(-c3cc4ccccc4cc3O)n2CC)s1	-3.04	.	.	.
SMILES	PTK2B oligo ant	Cav32 inh	PostGolgi ctrl	PostGolgi yeast
C=CCn1c(SCc2c(C)noc2C)nc2ccccc2c1=O	.	.	.	.
CC(C)(C)c1ccccc1OCCCCCNCCO	.	.	.	.
CCc1ccc2[nH]c(=O)c(C(c3nnnn3CC3CCCO3)N3CCN4CCCC4C3)cc2c1 (configuration not stated)	.	.	30.3	.
CCn1c(=O)[nH]c2cc(C(=O)N3CCN(c4ccccc4)CC3)ccc2c1=O	.	.	.	36
C=CCOC(=O)C(C#N)c1nc2ccccc2nc1N1CCN(c2ccccc2OC)CC1 (configuration not stated)	.	-9.25	.	.
Clc1ccc(OCCCc2nc(-c3ccncc3)no2)c(Cl)c1	.	.	94.7	92.2
O=C(NCCc1ccccc1)C1CCN(S(=O)(=O)N2CCCC2)CC1	.	.	.	33
CCS(=O)(=O)C(=C(Nc1ccc(OC)cc1)Nc1ccc(OC)cc1)S(=O)(=O)CC	.	.	.	.
CSc1nc(NCc2ccco2)c2c3c(sc2n1)CN(C)CC3	/	.	.	.
CCS(=O)(=O)NC(C)C(c1cccs1)N1CCN(c2ccc(OC)cc2)CC1 (configuration not stated)	/	.	/	/
CCOC(=O)N1CCC(=C2c3ccc(Cl)cc3CCc3cccnc32)CC1	/	-4.7	/	/
O=c1c(-c2ccc(F)cc2)coc2c3c(ccc12)OCCO3	.	.	.	.
O=c1cc(-c2ccccc2)[nH]n1-c1ccc([N+](=O)[O-])cc1	.	-4	.	.
CCCc1ccc(OCC(O)CN2CCN(c3ccccc3)CC2)cc1 (configuration not stated)	.	.	85	72
COC(=O)C1=CN(CCCN2CCCC2=O)C=C(C(=O)OC)C1c1ccccc1C(F)(F)F	.	.	.	35.6
COC(=O)C1=C(C)N(c2ccc(C)cc2)/C(=C/c2cccs2)C1=O	.	.	33	.

Screening data: PubChem BioAssay, several laboratories
